Bioassay records as filed in PubChem BioAssay.
BCR signal inh: inhibitors of chronic active B-cell receptor signaling; 340,000 tested, 0.05% active; ABC-DLBCL IkBa-CBG/CBR reporter, luminescence ratio, 4 h; Potency, µM (titrated, usually from 46.1 µM), without a hit: top-dose activity change, negative = inhibition, hits mostly inhibitors; active = well fitted inhibition curve with a large enough effect in the signal ratio, with a control signal flat, not every such curve was filed as active; inconclusive = small, poorly fitted or top-dose-only effect, or effect the other way, or a change in a side signal; the % refers to the signal ratio;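 note: potency is the fitted concentration of half-maximal effect; plate controls were basal doxycycline-induced cells for no effect and cells given 10 µM MG132 for full effect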
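Concentration-response series (up to 46 uM) were applied to TMD8 dual-reporter cells for 4 h at 37C with doxycycline. Green/red ratio, after filter-overlap correction, defined %Activity; red signal alone was normalised to basal cells and zero luminescence.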
TDP1 cell noCPT: qHTS for Inhibitors of human tyrosyl-DNA phosphodiesterase 1 (TDP1): qHTS in cells in absence of CPT; DT40 Tdp1-/- hTDP1 cells, no CPT, ATP luminescence, 48 h; 420,000 tested, 15% active; Potency, µM (highest dose often 46.2 µM), for the others: at the top dose activity change, negative = growth inhibition, usual class: inhibitors; note: potency is the fitted concentration of half-maximal effect; % is set by controls: 0 for no effect and ±100 for the full control effect; nearly all actives have a fitted effect of over 55% in size
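Cells were dispensed at 400 per well, compounds added by pin tool, plates incubated ≥48 hr at 37 °C, then CellTiter-Glo added for 30 min at room temperature before luminescence reading. Line: DT40 Tdp1-/- complemented with hTDP1; camptothecin omitted.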
DT40 TDP1 CPT: DT40-hTDP1 cell growth loss with CPT | 420,000 tested, 12% active | Potency, µM (doses to about 46.2 µM), for the others: at the top dose activity change, negative = growth inhibition, usual class: inhibitors | AID 686979 | chicken DT40 Tdp1-/-;hTDP1 cells + 20 nM CPT, ATP luminescence, 48 h; note: potency is the fitted concentration of half-maximal effect; % is set by controls: 0 for no effect and ±100 for the full control effect; nearly all actives have a fitted effect of over 55% in size
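Cell growth measured by CellTiter-Glo luminescence after a minimum 48 h, 37 C compound exposure with 20 nM CPT in Tdp1-knockout DT40 cells stably expressing hTDP1, seeded 400/well; qHTS titration format.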
SW480 rerep: induces DNA re-replication in SW480 colon adenocarcinoma cells; SW480 DNA re-replication, Hoechst DNA content imaging, 48 h; 340,000 tested, 1.8% active; Potency, µM (highest dose often 46.1 µM), for the others: at the top dose re-replication activation, actives largely listed as activators; note: potency is the fitted concentration of half-maximal effect; % of control where 0% means no effect; nearly all actives have a fitted effect of over 55% in size
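Quantitative HTS format with DMSO vehicle controls; 48 hr drug incubation at 37 C, then 40 min Hoechst staining and scanning imager measurement at 405 nm excitation.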
IL1B secr inh: inhibitors of inflammasome signaling (IL-1 beta secretion) | THP-1 LPS/ATP IL-1B secretion, AlphaLISA, 16 h; hits give low values | activity change, % at 57.5 µM | 360,000 tested, 4.7% active | AID 743279; in the data active = activity change below about -50%; inconclusive = mostly about -30% to -49%; note: % is set by controls: 0 for no effect and ±100 for the full control effect
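THP-1 cells pretreated 1 hr with compounds (up to 57.5 uM final), then stimulated with LPS (250 ng/mL final) plus ATP (1.25 mM final); secreted IL-1B measured by AlphaLISA after 16 hr, decreased signal indicating inhibition.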
MCF10A rereplic: induces DNA re-replication in MCF 10a normal breast cells; MCF 10A DNA re-replication, Hoechst nuclear intensity, 48 h; Potency, µM (doses to about 46.1 µM), inactives show at the top dose activity, positive = re-replication, usual class: activators; 350,000 tested, 2.9% active; AID 624296; note: potency is the fitted concentration of half-maximal effect; % of control where 0% means no effect; nearly all actives have a fitted effect of over 50% in size
* = called active by the depositor; i = inactive; ? = inconclusive; . = not tested or not shown; [ ] = remark or other dose. An excerpt weighted towards active compounds, which were near 19% of everything screened. Unless noted, calls come from the whole dose curve; as a rule, active = well fitted curve in the direction sought with a large enough effect; inconclusive = small, poorly fitted or top-dose-only effect, or another doubt; inactive = no such curve, though single readings can be large; an effect the other way counts as inactive or inconclusive.

SMILES	BCR signal inh	TDP1 cell noCPT	DT40 TDP1 CPT	SW480 rerep	IL1B secr inh	MCF10A rereplic
O=C(Nc1ccc2oc(-c3cccnc3)nc2c1)c1ccc(-c2ccc(OC(F)(F)F)cc2)o1	.	21µM*	?	.	.	.
CCOc1cc(S(=O)(=O)N2CCC(Cc3ccccc3)CC2)c(OCC)cc1-n1cnnn1	1%	-28%	-20%	0%	-11	-2%
Cc1ccccc1OCC(=O)Nc1ccc(Cc2ccncc2)cc1	?	?	?	1%	-77*	13%
CCOC(=O)c1sc(NC(=O)CSc2ncn[nH]2)c(C#N)c1C	?	-20%	-22%	9.2µM*	40	2.9µM*
COc1ccc(NC(=O)c2cc(-c3sc(NC(=O)c4ccccc4)nc3C)n(-c3ccc(Br)cc3)n2)cc1	.	-23%	3%	.	-7	.
COc1cc(NC(=O)c2cc(Cl)nnc2Cl)cc(OC)c1OC	?	?	?	?	?	24%
CCN(CC)c1ccc2c(c1)OC(N)=C(C#N)C2c1cccnc1 (configuration not stated)	?	0.037µM*	0.021µM*	0.18µM*	-101*	?
COc1cccc(C(=O)N2c3nc(-c4ccco4)nn3C3(CCCCC3)[C@@H]3CCCC[C@@H]32)c1	.	16µM*	?	.	.	.
CC(=O)Nc1ccc(C2=NN(c3ccccc3)C(c3cccs3)C2)cc1 (configuration not stated)	?	-28%	8%	12µM*	14	?
Cc1cccc(CNc2ncncc2-c2ccc(C(=O)N(C)C)cc2)c1	.	3.7µM*	?	.	.	.
COc1ccc([C@H]2CC(=O)C=C(c3ccc4ncccc4c3)C2)cc1OC	?	21µM*	?	2%	?	50%
O=C(c1ccc(Cl)c(S(=O)(=O)N2CCCC2)c1)N1CCN(c2ccccc2)CC1	4%	?	18µM*	-3%	10	-27%
CCN1CCN(c2ccc(S(=O)(=O)N3CCCCC3)cc2NC(=O)/C=C/c2ccc([N+](=O)[O-])cc2)CC1	-2%	?	?	-1%	-99*	?
c1cncc(CSc2ccc(-c3cccs3)nn2)c1	0%	?	-29%	0%	-60*	2%
CC(C)(C)c1ccc(S(=O)(=O)Nc2noc3ccccc23)cc1	?	-19%	-22%	3%	11	-4%
CCCCCCCCN1C(=O)[C@H](CC(=O)N2CCOCC2)C[C@@]2(C(=O)OCC)CCCC=C12	.	9.2µM*	12µM*	.	-25	.
Cc1cc(O)ccc1Nc1cc(-c2cccc(N)c2)ncn1	.	-22%	-16%	.	?	.
Nc1nc(N)c(N=O)c(Nc2cccc(Cl)c2)n1	.	10µM*	5.8µM*	.	?	.
Cc1cc(N(C)C)cc(C)c1/C=C/c1ccnc2ccccc12	.	11µM*	14µM*	.	.	.
CN(C(=O)c1cnn(-c2nccc(-c3ccccc3C(F)(F)F)n2)c1C1CC1)C1CCOC1 (configuration not stated)	.	-17%	?	.	.	.
COc1ccc(N(C)S(=O)(=O)c2ccc3c(c2)NC(=O)CO3)c(OC)c1	1%	-17%	-8%	-32%	-7	2%
Cc1ccc(NC(=O)C(=O)NCCCN2CCOCC2)c(C)c1	-2%	-1%	-12%	1%	7	-5%
Cc1ccccc1C(=O)Nc1ccccc1	-12%	1%	6%	2%	-4	3%
CC(C)[C@@H]1Cc2[nH]c(=O)[nH]c(=O)c2[C@H](C)O1	.	-20%	8%	.	-9	.
O=C(NCC1Cc2cccc(-c3cnccn3)c2O1)C1COc2ccccc2O1 (configuration not stated)	.	-19%	10%	.	.	.
SMILES	BCR signal inh	TDP1 cell noCPT	DT40 TDP1 CPT	SW480 rerep	IL1B secr inh	MCF10A rereplic
CCOC(=O)c1[nH]c(C)c(CCC(=O)N2CCN(c3ccc(Cl)cc3)CC2)c1C	.	23µM*	?	.	.	.
CC1C/C(=N/NC(=O)c2cccc(F)c2)c2ccc(O)cc2C1 (configuration not stated)	?	?	22µM*	-14%	-2	?
O=C(O)c1ccc(NC(=S)NC(=O)c2ccc(-c3ccc(Br)cc3)o2)cc1	?	4%	12%	-8%	-1	1%
CCn1c(=NC(=O)c2ccc3c(c2)OCCO3)sc2c(C)ccc(OC)c21	.	23µM*	?	.	.	.
Cc1nn(C)cc1S(=O)(=O)Nc1ccccc1Br	4%	-18%	-2%	2%	-1	-1%
CC1CC(C)C(=O)C(C(CC2CC(=O)NC(=O)C2)OC(=O)CC(=O)c2ccccc2)C1 (configuration not stated)	.	0.41µM*	0.37µM*	11%	3	?
COc1ccc(OC)c(NS(=O)(=O)c2ccc(NC(=O)C3COc4ccccc4O3)cc2)c1 (configuration not stated)	-9%	18µM*	15µM*	6%	-68*	?
O=C(Cc1c[nH]c2ccccc12)Nc1ccc(N2CCOCC2)cc1	1%	-20%	2%	-5%	2	19%
Cn1ncc2c(Nc3ccc(Cl)cc3)ncnc21	?	?	?	21%	12	0%
COc1ccc(NC(C)=O)cc1S(=O)(=O)NCc1ccc2c(c1)OCO2	.	-17%	-10%	.	0	.
Cc1onc(-c2ccccc2)c1-c1nnc(CN2CCN(S(=O)(=O)c3ccccc3)CC2)o1	3%	16µM*	15µM*	-5%	14	6%
COc1cccc(/C=N/NC(=O)C(=O)NCc2ccco2)c1O	6%	21µM*	7.3µM*	0%	113	-3%
CN(C(=O)COC(=O)c1cc(S(=O)(=O)N2CCCCC2)ccc1Cl)c1ccccc1	7%	?	?	-3%	-20	6%
COc1ccc(CN2C(=O)c3ccccc3C2c2nnnn2C(C)C)cc1OC (configuration not stated)	.	-24%	3%	.	0	.
CC(C)N1C(=O)C(Cc2nc3ccccc3c(=O)n2-c2ccccc2)c2ccccc21 (configuration not stated)	-6%	-21%	?	12%	-1	4%
O=c1c(-c2ccccc2)nc2cnc(N3CCOCC3)nc2n1Cc1ccc(F)cc1	.	-2%	-15%	.	.	.
Cc1cc(NS(=O)(=O)c2ccc(NC(=O)CCCOc3cccc(C)c3C)cc2)no1	?	-11%	-2%	-6%	i	0%
CCOc1ccc(-c2nc(CSCC(=O)N3CCN(c4cccc(C(F)(F)F)c4)CC3)c(C)o2)cc1	?	10µM*	21µM*	.	.	.
